The results in this text go back to PubChem BioAssay (EPA / NIEHS).

Read-out in experiment [1]: Forkhead box O1 (FOXO1), FOXO1 (gene 2308)
Description: LTEA_HepaRG_FOXO1: Life Technologies and Expression Analysis (LTEA) Assay for Forkhead box O1 (FOXO1) using HepaRG (AID 2283456). The note with it: mRNA level, 48 h; actives raise or lower the signal. The method, boiled down: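 Using one lot of HepaRG hepatic cells kept in 0.5% DMSO, the team applied test chemicals in duplicate, half-log dilutions from 100 uM, for 48 h. Expression, normalised to ACTB/GAPDH/POLR2A, was compared with vehicle in either direction.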

Read-out in experiment [2]: growth arrest and DNA damage 45 (GADD45A), GADD45A (gene 1647)
Description: LTEA_HepaRG_GADD45A: Life Technologies and Expression Analysis (LTEA) Assay for growth arrest and DNA damage 45 (GADD45A) using HepaRG (AID 2283458). As to conditions: mRNA level, 48 h; actives raise or lower the signal. The method, boiled down: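 Eight-point concentration-response in HepaRG cells: 48 h chemical exposure, 0.5% DMSO vehicle, top dose 100 uM. Normalized qRT-PCR mRNA readout with bidirectional fitting relative to DMSO.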

Read-out in experiment [3]: Forkhead box O3 (FOXO3), FOXO3 (gene 2309)
Briefly: LTEA_HepaRG_FOXO3: Life Technologies and Expression Analysis (LTEA) Assay for Forkhead box O3 (FOXO3) using HepaRG (AID 2283459). As to conditions: mRNA level, 48 h; actives raise or lower the signal. The gist of the method:
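Gene-expression endpoint: FOXO3 transcript level by qRT-PCR in HepaRG cultures treated 48 h with chemicals up to 100 uM (half-log, 0.5% DMSO vehicle).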

Read-out in experiment [4]: ABC Transporter (ABCB1), ABCB1 (gene 5243)
Description: LTEA_HepaRG_ABCB1: Life Technologies and Expression Analysis (LTEA) Assay for ABC Transporter (ABCB1) using HepaRG (AID 2283460). As to conditions: mRNA level, 48 h; actives raise or lower the signal. The gist of the method: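 Human liver HepaRG line treated 48 h with up to 100 uM compound (eight half-log points, 0.5% DMSO); ABCB1 mRNA change fitted bidirectionally against DMSO controls.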

Read-out in experiment [5]: growth arrest and DNA damage 45 (GADD45B), GADD45B (gene 4616)
Briefly: LTEA_HepaRG_GADD45B: Life Technologies and Expression Analysis (LTEA) Assay for growth arrest and DNA damage 45 (GADD45B) using HepaRG (AID 2283461). As to conditions: mRNA level, 48 h; actives raise or lower the signal. The method, boiled down: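 Differentiated HepaRG cells, plated 48 h then switched to serum-free induction medium, were exposed 48 h in duplicate to eight half-log concentrations from 100 uM in 0.5% DMSO; mRNA quantified by qRT-PCR, normalized to ACTB/GAPDH/POLR2A, bidirectional fit versus DMSO.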

Read-out in experiment [6]: ABC Transporter (ABCC3), ABCC3 (gene 8714)
Description: LTEA_HepaRG_ABCC3: Life Technologies and Expression Analysis (LTEA) Assay for ABC Transporter (ABCC3) using HepaRG (AID 2283462). As to conditions: mRNA level, 48 h; actives raise or lower the signal. The method, boiled down:
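HepaRG cells in serum-free induction medium were exposed for 48 h in duplicate to 8-point half-log concentrations topping at 100 uM in 0.5% DMSO. ABCC3 mRNA was measured by qRT-PCR normalized to ACTB, GAPDH and POLR2A, with bidirectional fitting versus DMSO.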

Read-out in experiment [7]: ABC Transporter (ABCB11), ABCB11 (gene 8647)
Description: LTEA_HepaRG_ABCB11: Life Technologies and Expression Analysis (LTEA) Assay for ABC Transporter (ABCB11) using HepaRG (AID 2283463). As to conditions: mRNA level, 48 h; actives raise or lower the signal. The gist of the method: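 Using HepaRG cultures held in 0.5% DMSO, chemicals were tested at half-log dilutions from 100 uM for 48 h. Induction or suppression of ABCB11 mRNA, normalized to ACTB, GAPDH and POLR2A, was fitted bidirectionally against vehicle.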

Read-out in experiment [8]: ABC Transporter (ABCC2), ABCC2 (gene 1244)
Briefly: LTEA_HepaRG_ABCC2: Life Technologies and Expression Analysis (LTEA) Assay for ABC Transporter (ABCC2) using HepaRG (AID 2283464). As to conditions: mRNA level, 48 h; actives raise or lower the signal. The method, boiled down: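 HepaRG cells were plated 48 h, switched to serum-free induction medium, then exposed in duplicate for 48 h to 8 concentrations (top 100 uM, half-log steps, 0.5% DMSO). ABCC2 mRNA was measured by qRT-PCR normalized to ACTB/GAPDH/POLR2A; bidirectional fitting versus DMSO.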

Read-out in experiment [9]: Broad substrate specificity ATP-binding cassette transporter ABCG2 (Homo sapiens) (UniProt Q9UNQ0)
Description: LTEA_HepaRG_ABCG2: Life Technologies and Expression Analysis (LTEA) Assay for ABC Transporter (ABCG2) using HepaRG (AID 2283465). As to conditions: mRNA level, 48 h; actives raise or lower the signal. The method, boiled down: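 Gene expression of ABCG2 in HepaRG liver cells is quantified by qRT-PCR following 48 h exposure across an eight-point series topping at 100 uM. Values come from bidirectional fitting relative to DMSO vehicle.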

Experiment [10] is described as follows: CEETOX_H295R_TESTO: CeeTox H295R High-throughput Steroidogenesis Assay for Testosterone (TESTO) (AID 2283457).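 As to AC50: cells exposed to chemicals for 48 h before medium collection.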 As to conditions: actives raise or lower the signal. The gist of the method: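 H295R human adrenal cells in DMEM/F12 with ITS+ and Nu-Serum, exposed to chemicals for 48 h. Testosterone in medium measured by MTBE extraction, reverse-phase HPLC-MS/MS; bidirectional fit versus DMSO baseline. MTT viability checked in same wells.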

The source made the active and inactive calls. The calls were made as follows: active = hit-call score of the fitted dose curve at least 0.9, where 1 is the maximum; inactive = score below 0.9.

Chain of Broad substrate specificity ATP-binding cassette transporter ABCG2 (Homo sapiens) (Q9UNQ0 whole entry, looked up): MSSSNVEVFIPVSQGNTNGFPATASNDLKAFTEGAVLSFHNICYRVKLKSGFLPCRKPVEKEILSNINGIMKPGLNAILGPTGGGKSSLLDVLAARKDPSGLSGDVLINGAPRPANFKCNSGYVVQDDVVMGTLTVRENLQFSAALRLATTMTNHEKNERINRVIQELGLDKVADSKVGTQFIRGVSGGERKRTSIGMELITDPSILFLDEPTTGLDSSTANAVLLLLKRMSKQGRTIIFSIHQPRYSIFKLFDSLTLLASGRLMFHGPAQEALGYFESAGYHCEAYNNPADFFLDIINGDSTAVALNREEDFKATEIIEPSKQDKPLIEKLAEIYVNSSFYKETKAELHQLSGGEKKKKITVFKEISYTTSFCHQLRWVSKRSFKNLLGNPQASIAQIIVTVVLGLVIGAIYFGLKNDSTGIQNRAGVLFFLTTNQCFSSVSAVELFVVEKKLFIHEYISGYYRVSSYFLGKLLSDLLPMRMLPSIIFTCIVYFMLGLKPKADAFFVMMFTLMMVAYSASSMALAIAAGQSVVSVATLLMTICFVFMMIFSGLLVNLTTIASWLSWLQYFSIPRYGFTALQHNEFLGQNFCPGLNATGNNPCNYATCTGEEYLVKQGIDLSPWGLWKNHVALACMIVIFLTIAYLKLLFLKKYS

Turning to `N#Cc1cccnc1`, the compound was classed as inactive in experiment [1], in [2], in [3], in experiment [4], in [5] and in [6]. The result in experiment [7], in [8] and in [9] was inactive.

As for `CC(C)O.CC(C)O.OCCN(CCO)CCO.OCCN(CCO)CCO.[Ti]`, the outcome in experiment [1], in [2], in [3], in experiment [4], in experiment [5] and in [6] was inactive. Besides, the compound was called inactive in experiment [7], in [8] and in experiment [9].

On to `O=S1OC[C@@H]2[C@H](CO1)[C@]1(Cl)C(Cl)=C(Cl)[C@@]2(Cl)C1(Cl)Cl` (some centres not stated), for which the AC50 in experiment [10] is 50 µM (active).

On to `Clc1cccc(Cl)c1`, for which the compound was called inactive in experiment [1], in experiment [2], in experiment [3], in experiment [4], in experiment [5] and in [6]. For the same compound, the compound was called inactive in [7], in experiment [8] and in experiment [9].

With `CN(C)C(=S)S`, the compound was classed as inactive in experiment [1], in experiment [2], in [3], in experiment [4], in experiment [5] and in [6]. Moreover, the outcome in experiment [7], in experiment [8] and in [9] was inactive.

With `Cc1ccccc1OP(=O)(Oc1ccccc1C)Oc1ccccc1C`, the compound was classed as inactive in experiment [10].

`Cc1cc(C)cc(C)c1`: the result in experiment [1], in experiment [2], in [3], in experiment [4], in [5] and in [6] was inactive. Besides, the compound was called inactive in experiment [7], in experiment [8] and in [9].

With `O=C(N[C@H]1CN2CCC1CC2)c1ccc2c(c1)OCCO2`, the result in experiment [1], in experiment [2], in [3], in experiment [4], in [5] and in [6] was inactive. In addition, the compound was called inactive in [7], in experiment [8] and in [9].

On to `Oc1cc(Cl)c(Cl)cc1Cl`, for which the outcome in experiment [1], in experiment [2], in experiment [4], in experiment [5], in [6] and in experiment [7] was inactive. Further, the call in [8] and in [9] was inactive.

In the case of `Cc1cc(C(C)(C)c2ccc(O)c(C)c2)ccc1O`, in experiment [10], the AC50 was 5 µM (active).

For the compound `O=C(O)C1(c2ccc3c(c2)OC[C@H](Cc2ccc(-c4ccccc4)cc2)[C@H]3O)CCCC1`, the AC50 in experiment [1] is 50 µM (active); in experiment [5] it was 86.9 µM (active); in experiment [6] it was 75.7 µM (active). In addition, the compound was classed as inactive in experiment [2], in [3], in experiment [4], in [7], in [8] and in [9].

As for `CCCCCCCCCCCCc1cccc(S(=O)(=O)O)c1`, the AC50 is 16.1 µM (active) in experiment [1], 45 µM (active) in [3] and 45 µM (active) in [8]. For the same compound, the call in experiment [2], in [4], in [5], in [6], in experiment [7] and in experiment [9] was inactive.

For `OCCN(CCO)CCO`, the call in experiment [1], in [2], in [3], in [4], in experiment [5] and in experiment [6] was inactive. The compound was classed as inactive in [7], in [8] and in [9].

Take `CC(C)(C)c1ccccc1O`: the result in experiment [1], in experiment [2], in experiment [3], in experiment [4], in experiment [5] and in experiment [6] was inactive. For the same compound, the call in experiment [7], in [8] and in experiment [9] was inactive.

On to `Oc1c(Cl)cc(Cl)cc1Cl`, for which the outcome in experiment [1], in [2], in [3], in experiment [5], in experiment [6] and in experiment [8] was inactive. In experiment [9], the compound was called inactive.

With `OC(Cc1ccccc1Cl)(Cn1[nH]cnc1=S)C1(Cl)CC1` (configuration not stated), the compound was called inactive in [10].

As for `Clc1cccc(Cl)c1Cl`, the outcome in [1], in experiment [2], in [3], in experiment [4], in [5] and in [6] was inactive. Further, the compound was called inactive in experiment [7], in experiment [8] and in experiment [9].

For the compound `COc1ccccc1N`, the result in experiment [1], in [2], in [3], in [4], in experiment [5] and in [6] was inactive. The call in experiment [7], in experiment [8] and in experiment [9] was inactive.
